Source: PubChem BioAssay (NCI)
The panel holds about 83,000 compounds, 20% with a hit somewhere; the sample as a whole holds those more often.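 Cell lines were cultured in 96-well plates, exposed to a single compound concentration, and assessed for percent growth 48 hours later.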 Activity calls are given as the source filed them. Rule for the calls: active = growth percent below 10; inactive = the rest.

Legend:
Assay in all cases: NCI-60 one-dose screen, 48 h (100 = growth as untreated, 0 = no growth, -100 = all killed)
HCT-15 colon = system: HCT-15 colon
HT29 colon = system: HT29 colon
SNB-75 CNS = system: SNB-75 CNS
SNB-19 CNS = system: SNB-19 CNS
U251 CNS = system: U251 CNS
PC-3 prostate = system: PC-3 prostate
SK-MEL-5 melanoma = system: SK-MEL-5 melanoma
UACC-62 melanoma = system: UACC-62 melanoma
LOX IMVI melanoma = system: LOX IMVI melanoma
SK-MEL-28 melanoma = system: SK-MEL-28 melanoma

Measured: growth

Nc1cc(-c2c[nH]c3ccc(Cl)cc23)nc2cc(-c3c[nH]c4ccccc34)nn12
inactive: SNB-75 CNS; 10 µM unless noted 19.4%
active: HCT-15 colon; 10 µM unless noted -87.1% | HT29 colon; 10 µM unless noted -59.7% | SNB-19 CNS; 10 µM unless noted -59.5% | U251 CNS; 10 µM unless noted -74.4% | PC-3 prostate; 10 µM unless noted -12% | SK-MEL-5 melanoma; 10 µM unless noted -87% | UACC-62 melanoma; 10 µM unless noted -82.7% | LOX IMVI melanoma; 10 µM unless noted -94.6% | SK-MEL-28 melanoma; 10 µM unless noted -66.9%

N#Cc1ccc(C(=O)CSc2nc3c(c(Nc4ccc(S(N)(=O)=O)cc4)n2)CCC3)cc1
active: SNB-75 CNS; 10 µM unless noted 8.38% | SNB-19 CNS; 10 µM unless noted -13.3% | U251 CNS; 10 µM unless noted -85.2% | LOX IMVI melanoma; 10 µM unless noted 1.66%
inactive: HCT-15 colon; 10 µM unless noted 49.9% | HT29 colon; 10 µM unless noted 55.8% | PC-3 prostate; 10 µM unless noted 65.3% | SK-MEL-5 melanoma; 10 µM unless noted 71.9% | UACC-62 melanoma; 10 µM unless noted 83.1% | SK-MEL-28 melanoma; 10 µM unless noted 48.5%

O=C(N=Nc1c(O)[nH]c2ccc(Cl)cc12)c1ccc2nc(-c3ccc(Cl)cc3)[nH]c2c1
active: SNB-75 CNS; 10 µM unless noted -21.3% | SNB-19 CNS; 10 µM unless noted -52.2% | U251 CNS; 10 µM unless noted -88.3% | UACC-62 melanoma; 10 µM unless noted -59% | LOX IMVI melanoma; 10 µM unless noted -100% | SK-MEL-28 melanoma; 10 µM unless noted -79.3%
inactive: HCT-15 colon; 10 µM unless noted 78.6% | HT29 colon; 10 µM unless noted 16.9% | PC-3 prostate; 10 µM unless noted 28.1% | SK-MEL-5 melanoma; 10 µM unless noted 66.8%

COc1ccc(NC(=O)Nc2nc3ccc([N+](=O)[O-])cc3s2)cc1
active: HCT-15 colon; 10 µM unless noted 9.87% | U251 CNS; 10 µM unless noted 0.863% | SK-MEL-5 melanoma; 10 µM unless noted -70.7%
inactive: HT29 colon; 10 µM unless noted 58.1% | SNB-75 CNS; 10 µM unless noted 62.3% | SNB-19 CNS; 10 µM unless noted 14.6% | PC-3 prostate; 10 µM unless noted 10.5% | UACC-62 melanoma; 10 µM unless noted 36.2% | LOX IMVI melanoma; 10 µM unless noted 33.8% | SK-MEL-28 melanoma; 10 µM unless noted 47.7%

CC1=C(C)C(=O)C(NCCN2CCOCC2)=C(Br)C1=O
active: LOX IMVI melanoma; 10 µM unless noted -28.5%
inactive: HCT-15 colon; 10 µM unless noted 90.7% | HT29 colon; 10 µM unless noted 93.7% | SNB-75 CNS; 10 µM unless noted 106% | SNB-19 CNS; 10 µM unless noted 91.3% | U251 CNS; 10 µM unless noted 44.8% | PC-3 prostate; 10 µM unless noted 61.8% | SK-MEL-5 melanoma; 10 µM unless noted 62.1% | UACC-62 melanoma; 10 µM unless noted 39.4% | SK-MEL-28 melanoma; 10 µM unless noted 75.4%

Cc1nn(-c2ccccc2)c2nc(C)n(C(=O)N/N=C/c3ccccc3)c(=O)c12
inactive: HCT-15 colon; 10 µM unless noted 107% | HT29 colon; 10 µM unless noted 106% | SNB-75 CNS; 10 µM unless noted 62.3% | SNB-19 CNS; 10 µM unless noted 87% | U251 CNS; 10 µM unless noted 95.5% | PC-3 prostate; 10 µM unless noted 92.7% | SK-MEL-5 melanoma; 10 µM unless noted 103% | UACC-62 melanoma; 10 µM unless noted 92.6% | LOX IMVI melanoma; 10 µM unless noted 96.8% | SK-MEL-28 melanoma; 10 µM unless noted 105%

O=C(Cn1c(-c2ccccc2)nc2ccccc21)N=Nc1c(O)[nH]c2ccc(Cl)cc12
active: HCT-15 colon; 10 µM unless noted 7.61% | HT29 colon; 10 µM unless noted 2.44% | SNB-75 CNS; 10 µM unless noted -49.5% | SNB-19 CNS; 10 µM unless noted -4.56% | UACC-62 melanoma; 10 µM unless noted -2.77% | LOX IMVI melanoma; 10 µM unless noted 8.05% | SK-MEL-28 melanoma; 10 µM unless noted -51%
inactive: U251 CNS; 10 µM unless noted 13.4% | PC-3 prostate; 10 µM unless noted 21.7% | SK-MEL-5 melanoma; 10 µM unless noted 10.7%

COc1ccc(-c2cc(C(=O)N=Nc3c(O)[nH]c4ccc(Cl)cc34)c3ccccc3n2)cc1
active: HCT-15 colon; 10 µM unless noted -42.2% | HT29 colon; 10 µM unless noted -17.3% | U251 CNS; 10 µM unless noted -64.1% | LOX IMVI melanoma; 10 µM unless noted -29.8% | SK-MEL-28 melanoma; 10 µM unless noted -6.34%
inactive: SNB-75 CNS; 10 µM unless noted 62.9% | SNB-19 CNS; 10 µM unless noted 23.5% | PC-3 prostate; 10 µM unless noted 48% | SK-MEL-5 melanoma; 10 µM unless noted 93% | UACC-62 melanoma; 10 µM unless noted 73.2%

CC/C(=C(/c1ccc(O)cc1)c1ccc(OCCN(C)C(=O)COCCOCCNC(=O)Cc2ccc3c(c2)CN([C@@H]2CCC(=O)NC2=O)C3=O)cc1)c1ccccc1
inactive: HCT-15 colon; 1 µM 107% | HCT-15 colon; 10 µM 105% | HT29 colon; 1 µM 102% | HT29 colon; 10 µM 83% | SNB-75 CNS; 1 µM 59.6% | SNB-75 CNS; 10 µM 22.7% | SNB-19 CNS; 1 µM 79.5% | SNB-19 CNS; 10 µM 47.5% | U251 CNS; 1 µM 91.9% | U251 CNS; 10 µM 88.7% | PC-3 prostate; 1 µM 52.8% | PC-3 prostate; 10 µM 24.4% | SK-MEL-5 melanoma; 1 µM 96.3% | SK-MEL-5 melanoma; 10 µM 65.8% | UACC-62 melanoma; 1 µM 95.6% | UACC-62 melanoma; 10 µM 88.2% | LOX IMVI melanoma; 1 µM 95.1% | LOX IMVI melanoma; 10 µM 92.1% | SK-MEL-28 melanoma; 1 µM 98.3% | SK-MEL-28 melanoma; 10 µM 74.3%

O=C(N/N=C/c1ccc(Cl)cc1)c1ccc(OCc2nc3ccc(Cl)cc3[nH]2)cc1
inactive: SNB-75 CNS; 10 µM unless noted 53.9% | SNB-19 CNS; 10 µM unless noted 35% | SK-MEL-5 melanoma; 10 µM unless noted 52.2% | UACC-62 melanoma; 10 µM unless noted 47.5% | SK-MEL-28 melanoma; 10 µM unless noted 41%
active: HCT-15 colon; 10 µM unless noted -47.1% | HT29 colon; 10 µM unless noted -55.7% | U251 CNS; 10 µM unless noted -88.5% | PC-3 prostate; 10 µM unless noted -10.1% | LOX IMVI melanoma; 10 µM unless noted -81%

c1n[nH]cc1-c1nc2ccc3[nH]ncc3c2c2c1CC1(CC2)COC1
inactive: HCT-15 colon; 10 µM unless noted 70.5% | HT29 colon; 10 µM unless noted 52.1% | SNB-19 CNS; 10 µM unless noted 47.4% | U251 CNS; 10 µM unless noted 39.5% | PC-3 prostate; 10 µM unless noted 53% | SK-MEL-5 melanoma; 10 µM unless noted 44.7% | UACC-62 melanoma; 10 µM unless noted 18.7% | LOX IMVI melanoma; 10 µM unless noted 38.5% | SK-MEL-28 melanoma; 10 µM unless noted 44.5%
active: SNB-75 CNS; 10 µM unless noted -5.96%

O=C(Nc1ccc(Cl)c(C(F)(F)F)c1)N1CCN(c2cc(-c3cn(-c4ccccc4)nc3-c3cccc(O)c3)ccn2)CC1
inactive: SNB-19 CNS; 10 µM unless noted 17% | U251 CNS; 10 µM unless noted 11.8%
active: HCT-15 colon; 10 µM unless noted -7.34% | HT29 colon; 10 µM unless noted -35.3% | SNB-75 CNS; 10 µM unless noted 5.08% | PC-3 prostate; 10 µM unless noted 6.31% | SK-MEL-5 melanoma; 10 µM unless noted -97.2% | UACC-62 melanoma; 10 µM unless noted -88.6% | LOX IMVI melanoma; 10 µM unless noted -76.9% | SK-MEL-28 melanoma; 10 µM unless noted -24.8%

COC(=O)c1cccc(Oc2ccc(NC(=O)Nc3cc(C(F)(F)F)ccc3F)cc2)c1
active: SNB-75 CNS; 10 µM unless noted -34.1%
inactive: HCT-15 colon; 10 µM unless noted 62% | HT29 colon; 10 µM unless noted 62.9% | SNB-19 CNS; 10 µM unless noted 10.7% | U251 CNS; 10 µM unless noted 40.4% | PC-3 prostate; 10 µM unless noted 69.9% | SK-MEL-5 melanoma; 10 µM unless noted 94.5% | UACC-62 melanoma; 10 µM unless noted 69.6% | LOX IMVI melanoma; 10 µM unless noted 79.5% | SK-MEL-28 melanoma; 10 µM unless noted 88.7%
